# High-throughput results (PubChem)
# Hits are enriched below; roughly 1.8% of the tested compounds scored in any of these assays.
# Granule exo inh: blocks lytic granule exocytosis; AID 651702; inhibition, % at 10 µM; 0.66% of 360,000 active; TALL-104 LAMP-1 surface exposure, flow cytometry; cells stimulated with thapsigargin and PMA;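 active means inhibition above about 55%, limit read from the data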
# Myeloid diff 2: myeloid differentiation induction; ER-HoxA9 myeloid progenitors, lysozyme-GFP differentiation, flow cytometry; calls only at 10 µM; 1% of 360,000 active;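 active means normalized GFP-positive differentiation at or above the plate's own cutoff, the solvent-only control mean plus 3 SD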;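 further: cells exposed to compound for four days before flow analysis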
# NPR2 activator: GC-B (human) receptor activation; HEK293-GC-B cells, CNP EC30, cGMP TR-FRET; 0% at EC30 CNP, 100% saturating CNP; activation, % at 10 µM; 0.11% of 370,000 active; AID 1920062;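 active means activation at 10 µM reaching about 35% in either raw or pattern-adjusted values, limit read from the data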
# Target sequence (P20594 whole entry, looked up): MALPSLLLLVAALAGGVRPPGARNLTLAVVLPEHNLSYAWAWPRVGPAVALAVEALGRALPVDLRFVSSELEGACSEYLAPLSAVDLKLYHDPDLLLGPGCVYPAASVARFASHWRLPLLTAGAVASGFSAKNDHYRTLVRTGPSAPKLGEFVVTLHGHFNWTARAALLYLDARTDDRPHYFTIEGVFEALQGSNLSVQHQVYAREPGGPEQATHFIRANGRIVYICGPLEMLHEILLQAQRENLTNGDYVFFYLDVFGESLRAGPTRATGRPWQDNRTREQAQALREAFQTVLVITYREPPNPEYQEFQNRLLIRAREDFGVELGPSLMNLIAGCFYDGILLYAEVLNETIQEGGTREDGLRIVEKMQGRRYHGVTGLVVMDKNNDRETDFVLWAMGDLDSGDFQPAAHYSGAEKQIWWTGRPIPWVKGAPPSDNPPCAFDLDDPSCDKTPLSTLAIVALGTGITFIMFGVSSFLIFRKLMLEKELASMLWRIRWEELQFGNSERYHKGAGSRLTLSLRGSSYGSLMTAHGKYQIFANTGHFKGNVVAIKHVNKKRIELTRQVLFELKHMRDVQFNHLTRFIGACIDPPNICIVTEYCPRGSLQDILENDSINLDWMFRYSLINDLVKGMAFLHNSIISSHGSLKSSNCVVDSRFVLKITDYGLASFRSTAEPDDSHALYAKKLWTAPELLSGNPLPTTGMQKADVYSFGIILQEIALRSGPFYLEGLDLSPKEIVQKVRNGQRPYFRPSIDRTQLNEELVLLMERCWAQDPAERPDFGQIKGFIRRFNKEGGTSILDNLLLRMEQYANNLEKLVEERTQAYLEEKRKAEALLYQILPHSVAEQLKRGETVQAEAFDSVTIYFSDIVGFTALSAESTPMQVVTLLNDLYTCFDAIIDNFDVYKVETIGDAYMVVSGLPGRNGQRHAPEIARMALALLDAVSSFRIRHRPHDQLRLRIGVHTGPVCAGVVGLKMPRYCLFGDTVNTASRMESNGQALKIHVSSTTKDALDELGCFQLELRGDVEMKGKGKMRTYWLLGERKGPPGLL
# NPR1 activator: GC-A (human) enzyme activation; 0.14% of 370,000 active; HEK293 GC-A cells, cGMP TR-FRET, EC30 ANP; 0% at EC30 ANP, 100% saturating ANP; AID 1671463; P16066; activation, % at 10 µM; in the data active means activation above about 40%
# Myeloid diff: myeloid differentiation induction | shares compounds with Myeloid diff 2 | ER-HoxA9 myeloid progenitors, GFP/Mac1 double-positive flow | calls only | 2% of 2,300 active;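 active means share of green or green-and-red cells above 9 and 9% in run 1 or 4 and 3% in run 2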
# GFP autofluor: flagged as fluorescent in myeloid differentiation counter-screen | ER-HoxA9 myeloid progenitors, no estrogen, GFP autofluorescence flow cytometry; vehicle wells 0%, positive control 100% | shares compounds with Myeloid diff 2 | 7.4% of 2,300 active | fluorescence response, % (no concentration beside the values);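 active means over 5% cells positive for green fluorescent reporter, or over 2% positive for both it and APC stain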;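 further: range taken on the double positive population between DMSO and positive control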
# * hit, by the source's call; i = inactive; ? = inconclusive; · = no result given; + = active, no number.
SMILES,Granule exo inh,Myeloid diff 2,NPR2 activator,NPR1 activator,Myeloid diff,GFP autofluor
CCC(/C=C1\Oc2ccc(OC)cc2N1C)=C\c1sc2ccccc2[n+]1CCCS(=O)(=O)[O-],-7,i,-5,1,i,85*
CC1(c2nc3ccccc3[nH]2)CCC2=Nc3ccccc3CN21 (stereo not given),-1,i,-1,-5,·,·
CCOC(=O)C1(CCOc2ccccc2)CCN(Cc2ccc(NC(C)=O)cc2)CC1,1,i,0,-1,·,·
CCOc1ccccc1NC(=O)/C(C#N)=C/c1c(C)nn(-c2ccc(F)cc2)c1Cl,-1,i,-6,-8,·,·
COC(=O)c1cc2c(c3c4cc(C)ccc4n(C(=O)c4ccccc4)c13)C(=O)N(Cc1ccccc1)C2,·,·,11,-1,·,·
CC(C)(C)c1ccc(C(=O)NC(Cc2ccccc2)C(=O)O)cc1 (stereo not given),1,i,-8,1,i,0
CCOc1ccc(OCCSc2nc(C)cc(=O)[nH]2)cc1,0,i,-6,-3,·,·
N#CCCn1cnc2c(=S)nc[nH]c21,-3,+,0,3,i,1
Cc1cc(=O)[nH]c(SCCOc2cccc(C(F)(F)F)c2)n1,2,·,-2,-5,i,3
Cc1cc(C)n2c(NC3CCCC3)c(-c3cc4ccccc4o3)nc2n1,4,i,4,3,i,2
COc1ccc(NC(=O)C(Cl)=C(Cl)Cl)cn1,0,?,1,1,·,·
O=C(c1cccs1)N1CCC(c2ccccc2)C1 (stereo not given),0,i,-2,0,·,·
COC(=O)c1cc(S(=O)(=O)N2CCOCC2)ccc1Sc1ccccc1N,0,i,-12,-17,i,0
CCNC(=O)C1(C)CCN1CCC(=O)c1ccc(Br)cc1 (stereo not given),3,i,-4,5,·,·
COc1cc(/C=C/c2sc3ccccc3[n+]2CCCS(=O)(=O)[O-])ccc1O,-4,i,-12,-22,·,·
CCCCc1c(CCC)c(=N)c2ccccc2n1C,0,i,1,5,i,0
CC(C)(C)OC(=O)[C@H](Cc1ccccc1)NCC(=O)OCc1ccc(C(=O)NCc2ccccc2)cc1,·,·,4,-6,·,·
O=C(O)C1C2C=CC(C2)C1C(=O)OC1CC2CCC1C2 (stereo not given),2,+,7,5,i,0
Cc1ccccc1CN1CCCCC(NC(=O)Nc2ccccc2-c2ccccc2)C1=O (stereo not given),·,·,-5,-1,·,·
C=CCN1C(=O)[C@@H](CC(=O)NCCc2ccccc2OC)[C@]2(C(=O)OC)CCCCC=C12,·,·,6,1,·,·
COC(=O)[C@H](C(C)C)N1CCc2nnn(CC3CCCCC3)c2-c2ccccc2S1(=O)=O,·,·,0,-3,·,·
COc1cc2c(-c3ccc4cc[nH]c4c3)c(-c3ccc(C#N)cc3)oc(=O)c2cc1OC,-3,?,-13,-8,·,·
CCOc1cc(C(=S)N2CCOCC2)ccc1OC(=O)/C=C/c1ccc(OC)c(OC)c1,3,i,0,3,i,0
NS(=O)(=O)c1ccc(NC(=O)CCCCC(=O)Nc2ccc(S(N)(=O)=O)cc2)cc1,-7,i,0,-2,·,·
C[C@@H]1CCCCO[C@H](CN(C)S(=O)(=O)c2cn(C)cn2)[C@@H](C)CN([C@H](C)CO)C(=O)c2cc(NC(=O)CCCN(C)C)ccc2O1,·,·,5,1,·,·
SMILES,Granule exo inh,Myeloid diff 2,NPR2 activator,NPR1 activator,Myeloid diff,GFP autofluor
Cc1ccc(Cl)cc1N1CCN(C(=O)C2CCC(=O)N(C3CCCCCC3)C2)CC1 (stereo not given),13,+,3,-4,i,1
C[C@H](CO)N1C[C@H](C)[C@@H](CN(C)C(=O)Nc2ccc(C(F)(F)F)cc2)Oc2ccc(NS(=O)(=O)c3ccc(F)cc3)cc2C1=O,5,i,3,1,·,·
COc1cc(/C=C2\SC(=O)N(CC(=O)Nc3ccccc3F)C2=O)cc(Cl)c1O,5,i,-5,0,i,0
N#CCC(=O)Nc1ccc(C(=O)OC(C(=O)Nc2cc(C(F)(F)F)ccc2Cl)c2ccccc2)cc1 (stereo not given),4,+,-3,-8,i,1
CN(Cc1ccccc1)CC1CCCN(CCc2ccccc2F)C1 (stereo not given),54,i,-4,-1,·,·
O=C(COc1ccc(-n2cnnn2)cc1)Nc1ccc(F)c(F)c1,-11,i,-7,0,i,0
CN(C)CCCN(C(=O)/C=C/c1cccs1)c1nc2c(F)cccc2s1,57*,i,-7,-6,·,·
O=C1/C(=C\c2ccco2)SC(=S)N1Cc1ccccc1,-2,i,0,-1,i,1
N#Cc1ccc(COc2cccnc2[N+](=O)[O-])cc1,1,i,5,1,·,·
CCCC[C@H](C(=O)N(C)c1ccccc1)[C@@H](O)c1ccc(Cl)cc1,·,·,-25,-27,·,·
COc1cc(C2C(C#N)=C(N)Oc3cc(N(C)C)ccc32)cc2c1OCO2 (stereo not given),0,?,-7,-15,·,·
COc1ccccc1NC(=S)N(Cc1ccco1)Cc1cc2cc(C)cc(C)c2[nH]c1=O,-4,i,-7,-11,i,0
Cc1[nH]c2ccc(C(=O)OCC(=O)Nc3cccc(S(N)(=O)=O)c3)cc2c1C,4,i,-4,-6,·,·
O=C(CSc1nnc2ccccn12)Nc1nsc(-c2ccccc2)n1,-7,i,0,6,·,·
CCCCOCCCNC(=O)N[C@H](C(=O)OC)C(C)C,2,+,-1,2,i,0
Cc1ccc(C(=O)N/C(=C\c2ccc(-c3ccccc3[N+](=O)[O-])o2)C(=O)NCCN(C)C)cc1,40,i,-9,-6,·,·
Cc1nc(N)c(C#N)c(-c2cccnc2)c1C,1,+,·,·,i,0
Cc1ccccc1P(=O)(c1ccccc1)c1ccccc1C,-7,i,-14,-11,·,·
